Experimental data: PubChem BioAssay (NCATS)
Results filed as inconclusive are left out. Activity calls are given as the source filed them. Calls follow the shape of the full dose curve.

Assay: Primary qHTS to identify inhibitors of SARS-CoV-2 cell entry (AID 1645846); also: nearly all actives have a fitted effect of over 45% in size
Details: SARS-CoV-2 pseudovirus cell entry assay, luminescence; activity change, negative = inhibition: at 57.1 µM (top of the series) unless noted
Procedure, shortened: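 Inhibition of spike-mediated entry was scored in human ACE2-transfected Expi293F cells. Particles were MLV-pseudotyped with Wuhan-Hu-1 S carrying a 19-aa C-terminal deletion; signal was luciferase after two days, scaled between spike PP and fusion-protein-free PP.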
Potency is read from the fitted curve at half-maximal effect.

SMILES | activity change, negative = inhibition | Potency | outcome
Cc1[nH]nc(C(F)(F)F)c1Cc1sc2c(c1C(=O)N1C[C@](C)(O)CO1)c(=O)n(C)c(=O)n2C(C)C | -25.9% | – | –
Cc1nn(C)c(COc2ccc(N3CCN(S(=O)(=O)N(C)C)CC3)cc2)c1-c1cccc2c(CCCOc3cccc4ccccc34)c(C(=O)O)n(CCN3CCOCC3)c12 | -18.4% | – | –
Cc1nnc(C(C)C)n1C1CC2CCC(C1)N2CCC(NC(=O)C1CCC(F)(F)CC1)c1ccccc1 (centres undefined) | -24.8% | – | –
O=C1S/C(=C\c2ccc(OCc3cccc(B(O)O)c3)cc2)C(=O)N1Cc1ccc(F)cc1 | -28.4% | – | –
NC1CCCN(c2c(/C=C3\SC(=O)NC3=O)cccc2-c2ccccc2)C1 (centres undefined) | -5.59% | – | –
NCC(=O)Nc1cncc(-c2nn3c(=O)cc(N4CCNCC4)nc3s2)c1 | -55.5% | – | –
O=C(/C=C\n1cnc(-c2cc(C(F)(F)F)cc(C(F)(F)F)c2)n1)NNc1ccccn1 | – | 3.16 µM (active) | –
O=C(O)CNC(=O)c1ncc(-c2cccc(Cl)c2)cc1O | – | – | inactive
CC1(C)CN(C(=O)c2ccc(-c3cccc4nc(NC(=O)C5CC5)nn34)cc2)C1 | -61.8% | – | –
Cc1ccc(-c2ccc3ncc4c(c3n2)n(C2CCN(C(=O)[C@H](C)O)CC2)c(=O)n4C)cn1 | -95.8% | – | –
COc1cc2ncnc(Nc3cccc(Cl)c3F)c2cc1OC(=O)N1CCN(C)C[C@H]1C | -27.8% | – | –
Cc1c(Cl)cccc1S(=O)(=O)Nc1nc(CCN2CCOCC2=O)cs1 | -11.4% | – | –
Cn1c(-c2ccccc2C(F)(F)F)nnc1C12CCC(c3noc(C4CC(F)(F)C4)n3)(CC1)CC2 | -12.8% | – | –
CC(=O)[C@]1(N)Cc2c(O)c3c(c(O)c2[C@@H](O[C@H]2C[C@H](O)[C@H](O)CO2)C1)C(=O)c1ccccc1C3=O | – | – | inactive
Nc1nccc(-c2c(-c3ccc(F)cc3)ncn2C2CCCCC2)n1 | – | – | inactive
NC[C@H]1O[C@H](O[C@H]2[C@H](O)[C@@H](O[C@H]3O[C@H](CO)[C@@H](O)[C@H](N)[C@H]3O)[C@H](N)C[C@@H]2N)[C@H](N)C[C@@H]1O | -8.09% | – | –
CC1(C)SCCN(S(=O)(=O)c2ccc(OCC#CCO)cc2)[C@H]1C(=O)NO | -8.73% | – | –
CC(=O)Nc1ccc(C(=O)NC(C)(C)C)cc1 | – | – | inactive
O=c1ncccn1[C@@H]1O[C@H](CO)[C@@H](O)[C@H]1O | – | – | inactive
Cc1cc(-c2cnn3c(NCC4CC(C)(O)C4)cc(Oc4cccnc4)nc23)ccc1C(=O)NC1CC1 (centres undefined) | -11.3% [at 5.25 µM] | – | –

SMILES | activity change, negative = inhibition | Potency | outcome
O=c1ccn([C@@H]2O[C@H](CO)[C@@H](O)[C@H]2O)c(=O)[nH]1 | -16.1% | – | –
Cc1ccc(NS(=O)(=O)c2ccc3c(c2)C2C=CCC2C(c2ccc(C(=O)O)cc2)N3)cc1C (centres undefined) | -18.7% | – | –
C#Cc1cccc(Nc2ncnc3cc4c(cc23)OCCOCCOCCO4)c1 | -13.8% | – | –
CCN1CCN(Cc2ccc(NC(=O)c3ccc(C)c(NC(=O)c4cncc(-c5cccs5)c4)c3)cc2C(F)(F)F)CC1 | – | 3.16 µM (active) | –
CCN(c1cc(-c2ccc(CN3CCOCC3)cc2)cc(C(=O)NCc2c(C)cc(C)[nH]c2=O)c1C)C1CCOCC1 | – | – | inactive
O=C(NC[C@H](O)CN1CCc2ccccc2C1)c1ccnc(NC2CCC2)c1 | 4.47% | – | –
Cc1cc(O)c(-c2ccc([C@@H](C)CN)cc2)c2c1[nH]c(=O)c1sccc12 | -4.37% | – | –
Nc1nc(F)nc2c1ncn2[C@@H]1O[C@H](COP(=O)(O)O)[C@@H](O)[C@@H]1O | 0.103% | – | –
CC[C@H](Nc1ncnc2nc[nH]c12)c1oc2ccccc2c(=O)c1-c1cccc(F)c1 | – | – | inactive
CN(C)C1CCN(C(=O)c2ccc(NC(=O)Nc3ccc(-c4nc(N5CCOCC5)nc(N5CCOCC5)n4)cc3)cc2)CC1 | – | 1.58 µM (active) | –
CC#Cc1cncc(-c2ccc3c(c2)[C@@]2(N=C(C)C(N)=N2)C2(CCC(OC)CC2)C3)c1 (some centres undefined) | – | – | inactive
CC(C)(O)C1CCC(Nc2ccc3ncc(-c4cccc(C(F)(F)F)c4)n3n2)CC1 (centres undefined) | -18.1% | – | –
C[C@@H](Oc1cc(C(=O)Nc2ccc(C(=O)N3CCN(C)CC3)cc2)nnc1N)c1c(Cl)ccc(F)c1Cl | – | 12.6 µM (active) | –
CC(C)S(=O)(=O)c1ccc2nccc(Nc3ccc4scnc4c3)c2c1 | -14.4% | – | –
COC[C@@H](c1ccc(C(F)(F)F)cc1)N1CCN(C2(C)CCN(C(=O)c3c(C)ncnc3C)CC2)C[C@@H]1C | -12.7% | – | –
CCCCOC(=O)NS(=O)(=O)c1sc(CC(C)C)cc1-c1ccc(Cn2ccnc2)cc1 | – | – | inactive
CN(C)CCNC(=O)COc1c2cccc1Cc1cccc(c1OCC(=O)NCCN(C)C)Cc1cccc(c1OCC(=O)NCCN(C)C)Cc1cccc(c1OCC(=O)NCCN(C)C)C2 | – | – | inactive [at 11.3 µM]
O=C(Nc1ccc2c(c1)CCN(Cc1ncn[nH]1)C2)c1ccccc1-c1ccc(C(F)(F)F)cc1 | -32.8% | – | –
COc1cccc(OCCCN)c1-c1cc(Nc2cnc(C#N)cn2)n[nH]1 | -33% | – | –
